ALDH1A1 block – inhibitors of human aldehyde dehydrogenase 1A1; P00352; Purified ALDH1A1, NADH fluorescence, propionaldehyde substrate; Potency, µM (highest dose often 75.3 µM), for inactives: at the top dose activity, negative = inhibition, hits mostly inhibitors; actives 7.3% (n = 220,000);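 note: potency is the fitted concentration of half-maximal effect; plate controls were no enzyme wells and a reference inhibitor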
KDM4E inh – inhibitors of human JMJD2E histone demethylase. B2RXH2. JMJD2E catalytic domain, FDH-coupled NADH fluorescence (FDH is formaldehyde dehydrogenase). Potency, µM (highest dose often 57.1 µM), inactives show at the highest dose activity change, negative = inhibition, most hits filed as inhibitors. actives 1.6% (n = 230,000). AID 2147;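 note: potency is the fitted concentration of half-maximal effect; 0% = wells with enzyme and -100% = buffer wells without enzyme; nearly all actives have a fitted effect of over 50% in size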
Target sequence (B2RXH2 1-337 limits assumed): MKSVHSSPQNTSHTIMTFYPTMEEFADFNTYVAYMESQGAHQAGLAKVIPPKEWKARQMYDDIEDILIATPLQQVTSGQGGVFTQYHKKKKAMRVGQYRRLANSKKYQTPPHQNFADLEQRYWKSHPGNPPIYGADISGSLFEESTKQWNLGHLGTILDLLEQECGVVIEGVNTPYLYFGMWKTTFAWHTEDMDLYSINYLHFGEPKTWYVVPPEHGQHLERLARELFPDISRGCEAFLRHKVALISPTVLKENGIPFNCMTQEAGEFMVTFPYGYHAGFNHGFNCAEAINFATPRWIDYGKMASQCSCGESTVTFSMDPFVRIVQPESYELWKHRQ
PNC inhibitor – blocks assembly of the perinucleolar compartment; PC3M PTB-GFP, PNC prevalence imaging, 16 h; stronger effect = lower value; activity change (PNC), negative = inhibition, % at 10 µM; actives 3.1% (n = 140,000); AID 2417;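 active = readout at or below -70, meaning at least 70% loss of cells showing the perinucleolar compartment, a nuclear body marking cancer cells; inconclusive = readout between -30 and a set limit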;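 note: plate controls were DMSO wells for no effect and camptothecin positive control wells for full effect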
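Compounds are pinned in duplicate onto adhered PC3M cells stably expressing GFP-tagged PTB and incubated 16 h at 37 C. Cells are then fixed, nuclei stained with Hoechst, and PNC-positive cells counted.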
HPGD block – inhibitors of human 15-hydroxyprostaglandin dehydrogenase (HPGD). P15428. AID 894. purified HPGD, NADH fluorescence kinetic, PGE2 substrate. actives 4.3% (n = 150,000). Potency, µM, for the others: at the highest dose activity change, negative = inhibition, hits mostly inhibitors; note: potency is the fitted concentration of half-maximal effect
Target sequence (P15428 whole entry, looked up): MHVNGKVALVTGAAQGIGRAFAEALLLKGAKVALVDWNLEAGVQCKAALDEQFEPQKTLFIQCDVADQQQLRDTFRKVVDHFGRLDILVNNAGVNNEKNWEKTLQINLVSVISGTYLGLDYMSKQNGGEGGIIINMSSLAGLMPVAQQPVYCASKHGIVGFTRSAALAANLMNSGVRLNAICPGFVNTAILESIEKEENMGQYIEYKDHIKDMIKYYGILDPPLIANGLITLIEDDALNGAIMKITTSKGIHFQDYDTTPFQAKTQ
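NADH formation kinetics: reaction with 30 uM PGE2 and 1 mM NAD+ (final), 20 nM enzyme, Tris-HCl pH 8 with Tween 20, after 15 min compound preincubation at room temperature. Fluorescence change, last versus first of five reads.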
* hit, by the source's call; ? = inconclusive; / = no result given; [ ] = dose if it differs, or a comment. Sampled rows, rich in hits. Any-hit rate of the full collection: about 11%. Unless noted, calls come from the whole dose curve; as a rule, active = well fitted inhibition curve with a large enough effect (not every such curve was filed as active); inconclusive = small, poorly fitted or top-dose-only effect, or another doubt; inactive = no such curve, though single readings can be large or run the other way. Unless noted, % is set by controls: 0 for no effect and ±100 for the full control effect.

SMILES	ALDH1A1 block	KDM4E inh	PNC inhibitor	HPGD block
O=[N+]([O-])c1cc(Cl)cc(/C=N/NC(=S)Nc2ccc(S(=O)(=O)N3CCOCC3)cc2)c1O	/	25µM*	/	/
COc1ccc(CNc2nc(-c3ccccc3)nn2C(=O)c2ccc([N+](=O)[O-])cc2)cc1	-11%	?	-18	-24%
COc1ccc(N2C(=O)CN(Cc3ccc(OC)c(OC)c3)C2=S)cc1	32%	1%	/	/
CCOC(=O)N1CCC(N2Cc3cccc(C(=O)Nc4ccc(CC)cc4)c3C2=O)CC1	130%	-5%	-108*	-14%
CCCc1[nH]c(=O)c(C#N)c2c1CCCC2	?	?	30	?
COC(=O)c1ccc(NC(=S)NC(=O)c2cc(-c3ccccc3)nc3ccccc23)cc1	11µM*	-11%	-14	-8%
CCOc1ccc(NC(=S)N(CCOC)C(C)c2ccco2)cc1 (stereo not given)	/	-7%	/	/
CN(C)CCN(C(=O)c1ccc2c(c1)OCCO2)c1nc2ccc(Cl)cc2s1	-9%	-1%	/	/
Cc1cc(C)c(NC(=O)CN2C(=O)NC3(CCCCC3)C2=O)c(Cl)c1	-2%	2%	-13	-4%
CCOC(=O)C1CCN(C(=O)COc2ccc(S(=O)(=O)N3CCCC3)cc2C)CC1	18µM*	-3%	/	/
Cc1noc(C)c1C(=O)NCc1ccccc1F	12%	10%	/	/
O=C(c1ccccc1)c1cnc(-c2ccccc2)s1	?	-23%	/	/
c1ccc(-c2cnn3c(-c4ccccc4)c(-c4ccccc4)nc3n2)cc1	-2%	4%	23	20µM*
N#CC1=C(N)N(c2ccc(Oc3ccccc3)cc2)C(=O)C1	25µM*	-1%	18	-2%
CCOC(=O)Cc1nnc(Nc2ccc(C(=O)NC)cc2)c2ccccc12	/	-5%	/	/
CCOC(=O)C1CCCN(c2c(NCCN(C)Cc3ccccc3)c(=O)c2=O)C1 (stereo not given)	-7%	-1%	17	-8%
Oc1ccc(C2=Nn3c(nnc3-c3ccco3)SC2)cc1O	8.9µM*	2%	?	14µM*
O=C(NCCN1CCOCC1)c1c[nH]c2ccc(S(=O)(=O)N3CCOCC3)cc2c1=O	?	?	40	?
Cc1cccc(OC(=O)c2ccc3nccnc3c2)c1	-12%	1%	27	-10%
CCCC(=O)NC(=S)NNC(=O)c1ccc([N+](=O)[O-])cc1	18µM*	2%	?	-10%
CN(C)c1ccc(N/C=C/C(=O)c2ccccc2)cc1	?	?	?	-14%
C[C@H]1CS(=O)(=O)CCN1/N=C\c1ccc([N+](=O)[O-])o1	?	4%[25.5 µM]	/	-6%
Cc1ccc(-n2nc(-c3cccs3)cc2C(=O)NCC2CCCO2)c(C)c1 (stereo not given)	20µM*	-1%	18	1µM*
O=[N+]([O-])c1ccccc1N=Nc1c(O)[nH]c2ccc(S(=O)(=O)O)cc12	-8%[13.5 µM]	/	/	4µM*
NC(C(=O)O)c1ccc(P(=O)(O)O)cc1 (stereo not given)	5%	/	/	/
SMILES	ALDH1A1 block	KDM4E inh	PNC inhibitor	HPGD block
CC(C)CC(NC(=O)C(NC(=O)C1OC2OC(C)(C)OC2C2OC(C)(C)OC12)C(C)C)C(=O)O (stereo not given)	3%	6%	/	/
O=C(COC(=O)c1ccc(Br)cc1)NCc1ccc(F)cc1	3%	-1%	/	/
CC1=C(C(=O)OC(C)C)C(c2cccs2)NC(=S)N1 (stereo not given)	3.2µM*	1%	?	-9%
Cc1ccc(S(=O)(=O)C2(C(=O)N3CCCCCC3)CC2)cc1	7.1µM*	3%	-28	13µM*
COc1ccc(S(=O)(=O)Nc2cccc(C(C)=O)c2)cc1Br	32µM*	2%	/	/
Cc1cccc2sc(NC(=O)CNS(=O)(=O)c3ccc(Br)s3)nc12	-3%	4%	9	-13%
O=[N+]([O-])c1cc(CN2CCCC2)c2cccnc2c1O	-6%	20µM*	8	-9%
C=C[C@](C)(O)CCC1C(=C)CC(OC(C)=O)C2C(C)(C)CCCC12C (stereo not given in full)	2%	-6%	/	-24%
O=C(COC(=O)c1ccncc1)c1ccc(Br)cc1	5%	?	/	/
O=C(C[n+]1ccc(C(=O)N/N=C/c2ccc(OCc3ccccc3)cc2)cc1)c1ccccc1	?	28µM*	11	-22%
COc1ccc(-c2nc3c(c4c2C[C@H](c2ccccc2)OC4)CN(C(=O)NCc2ccco2)CC3)c(C)c1	1.8µM*	-1%[11.4 µM]	/	-6%
CCn1c(SCC(=O)Nc2sc3c(c2C#N)CCC(C(C)(C)C)C3)nnc1-c1ccco1 (stereo not given)	40µM*	14%	24	-23%
CC(=O)c1cccc(NC(=S)NC(=O)c2ccccc2)c1	?	-9%	34	?
CCn1c2ccc(C)cc2c2nnc(NN)nc21	25µM*	-10%	49	-13%
COc1ccc(S(=O)(=O)N[C@H](C(=O)N2CC[C@@]3(O)CCCC[C@H]3C2)c2ccccc2)cc1	13µM*	0%	22	-1%
CCCCC(=O)Nc1ccc(NC(=O)CC)cc1OC	2%	9%	-84*	-11%
NNC(=O)c1cc2sccc2s1	2.5µM*	5%	/	/
CC(=O)Nc1ccc(S(=O)(=O)N(C)c2ccccc2)cc1	1%	2%	28	-12%
CCOC(=O)c1sc(NC(=O)c2cccc(S(=O)(=O)N3CCN(C)CC3)c2)cc1C	?	-20%	-12	25µM*
Nc1cc(C(=O)O)[nH]c(=O)n1	5%[13.5 µM]	/	/	-9%
CC(C)(C)c1ccc(-n2nc(C#N)c(Cl)cc2=O)cc1	13µM*	?	/	/
C(=C\c1ccco1)/C=N/n1cnnc1	3.2µM*	14µM*	?	32µM*
CC(=O)Nc1sc2c(c1C(N)=O)CCC2	5%	?	7	-23%
COc1ccc(OC)c(NC(=O)CSc2ccc3ccccc3c2)c1	11µM*	-6%	?	/
CCOC(=O)c1c(O)c2cc(Cl)ccc2n(CC)c1=O	20µM*	17%	/	/
SMILES	ALDH1A1 block	KDM4E inh	PNC inhibitor	HPGD block
COc1ccc(-n2c(C)cc(C(=O)CCl)c2C)cc1	0.32µM*	-5%	/	/
CCn1c(CC(=O)Nc2cccc(OC)c2)nnc1SCC(=O)N1CCN(c2ccccc2)CC1	5%	1%	-85*	1%
NC(=O)c1sc2nnc(-c3ccccc3)c(-c3ccccc3)c2c1N	/	-7%	/	/
CN(C)c1nc(SCCOC(=O)COc2ccc(Cl)cc2Cl)nc(N(C)C)n1	5%	5%	29	16µM*
CC(C)(C)NC[C@H](O)COc1cccc2c1C[C@@H](O)[C@@H](O)C2	0%[20.9 µM]	-1%[25.5 µM]	/	-4%
O=C(O)c1cccc(NC(=S)NC(=O)c2ccc(-c3ccccc3)cc2)c1	25µM*	-14%	/	/

Assay outcomes as filed in PubChem BioAssay.
